PubChem BioAssay AID574 (The Scripps Research Institute Molecular Screening Center, 2007)
Among all 65,000 compounds or so, about 450 (0.69%) were called active. This excerpt belongs to a sample that is enriched for actives. Values without a mark were called inactive.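 The calls were made as follows: active = activation above a set limit, the screen-wide mean activation plus 3 SD (cut at about 8.5% in these data); inactive = the rest.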

What follows are compounds tested against 5-hydroxytryptamine receptor 1E (Homo sapiens) (UniProt P28566) (assay: activation of human serotonin 5HT1E receptor – cell-based, HTS, primary screen (AID 574;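 also: 100% = positive control agonist at 1 µM giving full maximal response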)). Details: CHO 5-HT1E Ga15 NFAT-bla reporter, FRET; at 6 µM; hits give high values; 0% DMSO wells, 100% control agonist wells.
Sequence of 5-hydroxytryptamine receptor 1E (Homo sapiens) (P28566 whole entry, looked up): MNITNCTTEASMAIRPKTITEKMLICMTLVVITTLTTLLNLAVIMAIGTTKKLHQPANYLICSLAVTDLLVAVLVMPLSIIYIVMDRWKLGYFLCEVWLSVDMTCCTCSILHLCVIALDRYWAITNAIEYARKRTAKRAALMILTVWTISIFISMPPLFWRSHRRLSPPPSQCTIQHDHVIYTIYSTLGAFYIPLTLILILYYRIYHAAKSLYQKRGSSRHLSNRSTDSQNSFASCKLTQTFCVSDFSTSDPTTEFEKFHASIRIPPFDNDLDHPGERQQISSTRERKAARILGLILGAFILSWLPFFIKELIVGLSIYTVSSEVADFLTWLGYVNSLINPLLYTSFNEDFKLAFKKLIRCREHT
Compound `CN(C)c1ccnc2sc3c(=O)n(Cc4ccccc4)cnc3c12` has an activation of 0.2%.
In the case of `NC(CSC12CC3CC(CC(C3)C1)C2)C(=O)O` (configuration not stated), the activation is reported as 0.4%.
With `CC(C)Cn1c(N)c(C(=O)NCc2cccs2)c2nc3ccccc3nc21` the activation was 18.4% (active).
Work on `CC1CCCC(NC(=O)CN2CCN(Cc3ccc(Cl)cc3)C2=O)C1C` (configuration not stated) yielded an activation of -0.6%.
`CN1CCN(CCCNC(=O)c2cc3c(=O)oc4ccccc4c3s2)CC1` was tested, and the activation was 14.9% (active).
Work on `O=C(OCc1nnc(-c2ccccc2)o1)c1ccc2c(c1)C(=O)N(CCc1ccccc1)C2=O` yielded an activation of 0.4%.
`C=C(C)CSc1nc(N)c2c3c(sc2n1)CCC3` was tested, and the activation was 0.3%.
`O=C(O)CC(Cn1cnnn1)c1ccccc1` (configuration not stated) gave an activation of 1.2%.
`CC(C)CNC(=O)C1CCCN(S(=O)(=O)c2ccc(-n3cnnn3)cc2)C1` (configuration not stated) showed an activation of -0.3%.
With `COc1cccc2cc(C(C)N(CCCN3CCOCC3)C(=O)Nc3ccc(Cl)cc3)oc12` (configuration not stated) the activation was 15.9% (active).
Work on `O=C(CCCn1c(=O)[nH]c2cc(Cl)ccc2c1=O)NCCN1CCN(c2ccccc2)CC1` yielded an activation of 1%.
With `CCNc1nc(NCC)nc(N(C)n2cnnc2)n1` the activation was 1.1%.
`CCCCn1nnnc1NCc1cc(OC)c(OC)c(OC)c1` showed an activation of -0.7%.
With `CC1Cc2ccccc2N1C(=O)Cn1cnc2ccccc2c1=O` (configuration not stated) the activation was -0.8%.
`COCCCN1C(=O)c2ccc(C(=O)Nc3ccc(OC)cc3OC)cc2C1=O` was tested, and the activation was -0.6%.
For `COCCNC(=O)Cn1cc2c(n1)CCCCC2`, the activation was -0.1%.
For `O=S(=O)(NCc1ccccc1Cl)c1cnc[nH]1`, the activation was 0.3%.
`O=C(Nc1cccc2c1CCCC2)C1CCN(C(=O)NC2CCCCC2)CC1` was tested, and the activation was -1.2%.
`O=C(c1cccc(C(=O)N2CCN(c3ccc(F)cc3)CC2)c1)N1CCN(c2ccc(F)cc2)CC1` was tested, and the activation was 0.7%.
`CC1CCCC(N2CCN(C(=O)c3ccc(F)cc3)CC2)C1` (configuration not stated) was tested, and the activation was -0.1%.
In the case of `COC(=O)c1ccc(NC(=O)c2ccco2)cc1`, the activation is reported as 0.1%.
Compound `O=C(NC1CCCC1)c1ccc(Br)s1` has an activation of -1.5%.
`CCOc1ccccc1/C=c1\sc2nc(-c3ccco3)nn2c1=O` showed an activation of 0.9%.
Work on `CC1(C)Cc2ccccc2-c2nnc(-c3cccc(O)c3)n21` yielded an activation of 0.2%.
`NC(=S)c1ccc(C(N)=S)o1` was tested, and the activation was 0%.
With `O=c1nc2s/c(=C\c3ccco3)c(=O)n2nc1Cc1ccccc1` the activation was 17.9% (active).
With `Cc1nn(-c2cc(Cl)ccc2N)c(=O)c2ccccc12` the activation was -0.1%.
For `c1n[nH]c(NCc2ccc3c(c2)OCO3)n1`, the activation was -0.5%.
`C[C@@H](Nc1nc(-c2ccccc2)nc2c1oc1ccccc12)C(=O)O` showed an activation of -0.7%.
With `COc1ccc(/C(O)=C2/C(=O)C(=O)N(c3nc(C)c(C)s3)C2c2ccco2)cc1` (configuration not stated) the activation was 0.5%.
Compound `C=CCn1c(N)c(C(=O)OCC(C)C)c2nc3ccccc3nc21` has an activation of 0.4%.
Work on `Clc1ccc(C=NC23CN4CN(CN(C4)C2)C3)cc1` yielded an activation of -0.1%.
`CC(CCO)Nc1nc2c([nH]1)c(=O)n(C)c(=O)n2C` (configuration not stated) was tested, and the activation was -1.6%.
For `Cc1cccc2c1N(CC(=O)OC(C)C)C(=O)C2=O`, the activation was 0.3%.
Work on `Cc1ccc(CNC(=O)CCCNC(=O)c2ccc(Cl)cc2)n1C` yielded an activation of -0.6%.
For `CCc1ccc(Nc2ncc3c(n2)CC(c2ccco2)CC3=O)cc1` (configuration not stated), the activation was -0.5%.
With `CC(=O)c1c(N)n(C)c(=O)n(C)c1=O` the activation was 22.1% (active).
In the case of `CCOC(=O)N1CCC(NC(=O)c2ccc3nc(N4CCOCC4)sc3c2)CC1`, the activation is reported as -0.6%.
`O=C(CC(Cc1ccccc1)C(=O)O)NCCc1ccc2c(c1)OCO2` (configuration not stated) was tested, and the activation was 10.3% (active).
For `O=C(O)CN(Cc1ccco1)S(=O)(=O)c1ccc(F)cc1`, the activation was 0%.
`COc1ccc(C2OC(=O)CC2C(=O)NC(C)C)cc1` (configuration not stated) showed an activation of 0.2%.
Work on `Cn1c(=O)cc(SCC(=O)N2CCCC2)c2cc(Cl)ccc21` yielded an activation of -0.2%.
Compound `Cn1nnnc1SCc1cc(=O)[nH]c2ccccc12` has an activation of -0.5%.
In the case of `Cc1ccc(NC2=NC(c3ccccc3)n3c(nc(C)cc3=O)N2)cc1` (configuration not stated), the activation is reported as 0.3%.
With `CC(=C1C(=O)c2ccccc2C1=O)N1CCN(c2ccccn2)CC1` the activation was 0.2%.
`CCOc1ccc(C(CC(=O)O)NC(=O)COc2ccccc2)cc1` (configuration not stated) showed an activation of -1.3%.
`CCc1c(C)nc(N)n2c(SCC(=O)N3CCN(c4ccccc4)CC3)nnc12` showed an activation of -0.4%.
`Cc1ccc(N(C(=O)CC2NC(=O)NC2=O)C2(C(=O)NC3CCCC3)CCCCC2)cc1` (configuration not stated) was tested, and the activation was -0.5%.
`Cc1ccnc(SCCn2c(N(C)Cc3ccccc3)nc3c2c(=O)n(C)c(=O)n3C)n1` showed an activation of -0.1%.
`CCOc1ccc(-n2c(SC(C)C(=O)OC)nc3c(c2=O)SCC3)cc1` (configuration not stated) gave an activation of 0.4%.
Compound `CCCOc1ccc(/C(O)=C2/C(=O)C(=O)N(CCN(C)C)C2c2ccc(OC)c(OC)c2)cc1` (configuration not stated) has an activation of -0.3%.
With `COc1ccc(OCC(=O)OCC(=O)Nc2ccc(S(=O)(=O)N3CCCCC3)cc2)cc1` the activation was -0.3%.
In the case of `Cc1ccccc1NC(=O)c1cnn(-c2ccccc2)c1NC(=O)c1ccco1`, the activation is reported as 0.5%.
Compound `CC1CN(C2CCCCC2)c2nc3c(c(=O)n(C)c(=O)n3C)n2C1` (configuration not stated) has an activation of -0.2%.
In the case of `O=C(O)CCN1C(=O)CC2(CCCCC2)C1=O`, the activation is reported as 9.8% (active).
`COc1ccc2c(c1)OC(O)(C(F)(F)C(F)F)CC2=O` (configuration not stated) was tested, and the activation was 12% (active).
Work on `CC(c1ccccc1)n1c(NCCCn2ccnc2)nc2c1c(=O)[nH]c(=O)n2C` (configuration not stated) yielded an activation of -0.6%.
For `CCS(=O)(=O)N1CCN(C(=O)c2cccs2)CC1`, the activation was 0.5%.
In the case of `COc1ccc(C(=O)N(Cc2ccc(N(C)C)cc2)C2CCS(=O)(=O)C2)cc1` (configuration not stated), the activation is reported as 0.3%.
`O=C(/C(=N\O)n1cncn1)c1ccc(Br)cc1Br` showed an activation of 0.1%.
With `O=C(Cn1cc2c(n1)CCCCC2)NCCN1CCOCC1` the activation was 9.7% (active).
With `Cc1ccc2nc3n(c(=O)c2c1)CCC3` the activation was -0.8%.
